Assay results taken from PubChem BioAssay AID493240 (Broad Institute, 2011).
Screen size: about 1,300 compounds; about 270 (21%) were called active. A selection follows. Results with a measured potency or affinity are listed apart. Unmarked numbers belong to inactive results. No rule for the calls is given here.

test: cytotoxicity in parental SK-MEL-5 melanoma cells – cell-based, CellTiter-Glo, cherry-picked, set 3, orthogonal assay for MITF inhibitor project, dose response (AID 493240); conditions: SK-MEL-5 viability, ATP luminescence (CellTiter-Glo), 24 h; series mostly up to 35 µM; activity change, negative = viability loss: at the top concentration

SMILES | activity change, negative = viability loss
CCN(CC)CC(=O)Nc1scc2c1c(=O)oc1ccccc12 | 9.99%
CCN(Cc1ccc(OC)c(F)c1)C(=O)CCl | -6.7%
COc1ccccc1N(C(=O)CCl)c1cn(C(C)=O)c2ccccc12 | -32.2%
O=C(c1ccc(F)cc1)C(CN1CCOCC1)c1ccccc1 (centres undefined) | -14.1%
Cn1nnnc1Sc1ncnc2scc(-c3ccc(F)cc3)c12 | -16.3%
Cn1nnnc1Sc1ncnc2scc(-c3ccsc3)c12 | -1.66%
O=C(NC1=NCCS1)c1ccc(Cl)c(Cl)c1 | -7.94%
O=C(Nc1ccc2nc(-c3ccccc3)[nH]c2c1)c1ccco1 | -12%
COc1ccc(C(=O)/C=C/Nc2ccccn2)cc1 | -36.9%
O=C(/C=C\Nc1ccc2c(c1)OCO2)c1ccccn1 | -44.2%
CCN(CC)Cc1c(O)ccc2c1O/C(=C\C=C\c1ccccc1)C2=O | -2.2%
Cc1cc(/C=C(\C#N)C(=O)O)c(C)n1CC(C)C | 12.1%
CN(C)c1ccc(/C=N\NC(=O)c2cccc3cc[nH]c23)cc1 | 7.77%
Cc1ccc(-c2nc(C#N)c(NCc3ccco3)o2)cc1 | -10%
Cc1ccccc1OCC(=O)Nc1cccc(C(=O)O)c1 | -8.49%
Cc1cc(NC(=O)c2ccc([N+](=O)[O-])o2)ccc1NC(=O)c1ccco1 | -34.3%
O=C(Nc1ccc2oc(-c3cccnc3)nc2c1)c1ccc([N+](=O)[O-])o1 | -13.7%
COc1ccccc1/C=C/C=N/NC(=O)c1cccs1 | 2.03%
CC(C)c1ccc(/C=C2\SC(=S)N(CCC(=O)N3CCCCC3CCO)C2=O)cc1 (centres undefined) | -2.33%
CN(C)S(=O)(=O)c1cccc(NC(=O)CSc2nc3c(cc2C#N)C(=O)CC(C)(C)C3)c1 | -14.6%
O=C(CCC(=O)c1ccc[nH]1)c1ccc(Cl)cc1 | -5.44%
CCOC(=O)N1CCN(C(=O)c2ccc(Cn3c(=S)[nH]c4ccc(Br)cc4c3=O)cc2)CC1 | -37%
C=CCNc1nc(-c2ccccn2)nnc1-c1ccccc1 | -21.7%

SMILES | activity change, negative = viability loss
Cc1cc(C)c2nc3nc(C)cc(C)c3c(N)c2c1 | -25.4%
N#C/C(=C\C=C\c1ccccc1[N+](=O)[O-])C(=O)NCc1ccccc1 | -18.2%
Cc1cc(Cl)ccc1OCCCC(=O)N1CCOCC1 | -12%
Cc1cccc(N(O)C(=O)Nc2cccc(Cl)c2)c1 | -4.38%
Nc1c(-c2ccccc2)cnc2c(-c3ccccc3)cnn12 | -13.3%
CC(=O)c1ccc(Sc2nnnn2-c2ccccc2)c([N+](=O)[O-])c1 | -8.68%
Cc1ccc(-c2noc(-c3ccno3)n2)cc1 | -0.841%
Cc1cc(-n2c(C)cc(C(=O)CCl)c2C)no1 | -18.2%
Cc1ccc(OCCCCN2CCCCC2)c(Br)c1 | -4.91%
Clc1ccccc1CSc1nnc(-c2ccncc2)o1 | -11.6%
c1ccc(C[n+]2cccc3c4ccccc4ccc32)cc1 | -37.1%
CC1(C)Cc2c(sc(NC(=O)c3ccc4ncsc4c3)c2C(N)=O)C(C)(C)N1 | -34.2%
CS(=O)(=O)c1ccc2nc(NC(=O)c3ccccc3)sc2c1 | -12.4%
CCCN(CCC)C1=CC(=[N+]2CCCC2)CC(C)(C)C1 | -30.5%
Cc1nc(Sc2nnnn2C)c2c3c(sc2n1)CCC3 | -24.1%
COC(=O)c1ccc(-n2c(C)cc(C(=O)CCl)c2C)cc1 | -49.6%
Cc1ccc2c(c1)COc1c3ccc(C(=O)O)cc3nn1-2 | -36.1%
Nc1ccc(-c2cc3ccccc3c(=O)o2)cc1 | -23.3%
Nc1c(-c2ccc(Cl)cc2)nnn1-c1ccccc1 | -10.9%
Cc1ccc(NC(=O)c2cc(N3C(=O)C=CC3=O)ccc2N2CCOCC2)cc1 | -28.6%
COc1cc(OC)cc(-c2oc(=O)c3cc(OC)c(OC)cc3c2C(F)(F)F)c1 | 5.28%
O=C1c2ccccc2CN1c1ccccc1 | -2.83%
Cn1c(/C=C/c2cccc([N+](=O)[O-])c2)c([N+](=O)[O-])c(=O)n(C)c1=O | -4.42%

SMILES | activity change, negative = viability loss
O=C(O)c1cccc(NC(=O)c2cccc(NC(=O)C3CCCO3)c2)c1 (centres undefined) | -11.9%
N#Cc1nc(/C=C/c2ccccc2)oc1NCCCN1CCOCC1 | -14.3%
Oc1cc(NCCN2CCOCC2)cc2cccnc12 | -56.1%
CC(C)(C)c1cc(NCCCn2ccnc2)n2ncc(-c3ccccc3)c2n1 | -5.35%
O=c1c(Cl)c(Cl)cnn1Cc1ccc(F)cc1 | 2.13%
Cc1c(NC(=O)C(C)OC(=O)c2ccc([N+](=O)[O-])s2)c(=O)n(-c2ccccc2)n1C (centres undefined) | 6.54%
Cc1cc(Sc2ncnc(N)c2[N+](=O)[O-])ncn1 | -23.4%
Cc1ccc(OCC(=O)Nc2ccccc2F)cc1 | 4.09%
Fc1cccc(Cl)c1CSc1nnc(-c2ccncc2)o1 | 12.6%
CN(CCC#N)C(=O)COC(=O)c1ccccc1C(=O)c1ccc(Cl)c([N+](=O)[O-])c1 | -14.9%
CCOC(=O)N1C(=O)[C@](CC)(c2ccccc2)N1C(=O)OCC | -16.8%
Cc1ccc(NC(=O)c2cc3ccccc3oc2=O)cc1S(=O)(=O)N(C)C | -2.98%
CC(C)C(=O)Nc1cccc(NC(=O)c2cc3ccccc3o2)c1 | -5.61%
COc1ccc(N/N=C/c2c(C(=O)O)ccc3ccccc23)cc1 | -18.1%
Cc1ccc(S(=O)(=O)Nc2cccc3cccnc23)cc1 | 12.9%
CC1C/C(=C\c2cccnc2)C(=O)/C(=C/c2cccnc2)C1 (centres undefined) | -9.76%
C=C1C(=O)C=C[C@]2(C)C[C@@H]3OC(=O)[C@](C)(O)[C@H]3C[C@@H]12 | -25.9%
Cc1ccc2nc(NC(=O)c3ccc(Br)o3)sc2c1 | -6.22%
CC(C)C(NC(=O)OCc1ccccc1)C(=O)OCC(=O)N1CCCCC1 (centres undefined) | 11.4%
CCOC(=O)c1ccc(NC(=O)Cc2cccs2)cc1 | -5.41%
CCOC(=O)c1ccc(NC(=O)c2nc(S(=O)(=O)Cc3ccccc3)ncc2Cl)cc1 | -33.5%
CCc1ccc(Nc2nc(C)cc(C)n2)cc1 | -4.01%
Cc1cc(O)ccc1Nc1nc(-c2cccnc2)cs1 | -1.37%

SMILES | activity change, negative = viability loss
Cc1c(C#N)c(O)n(CCO)c(=O)c1N=Nc1ccc2c(c1)COC2=O | -30.3%
N#Cc1cnc2sc3ccccc3n2c1=N | -13.4%
O=C(NCCSc1ccccc1)c1ccccc1F | -5.63%
COCn1c(COc2ccccc2)nc2ccccc21 | -33.2%
O=C(N/N=C/c1cccc(Oc2ccc([N+](=O)[O-])cc2[N+](=O)[O-])c1)c1cncc(Br)c1 | -16%
CN(C)c1ccc(NC(=O)Nc2ccc3c(c2)nnn3C)cc1 | 6.96%
CC1Cc2ccccc2N1C(=O)c1ccc(Br)o1 (centres undefined) | -35.6%
O=C(c1cc2ccccc2oc1=O)N1CCN(c2ncccn2)CC1 | -6.63%
CN(c1cccc(NC(=O)COc2ccc(Cl)cc2Cl)c1)S(C)(=O)=O | -2.24%
Cc1ccc(OCC(=O)Nc2cccc(C)n2)c(C)c1 | 11.2%
CCOc1ccccc1-c1nc(-c2ccc(C)nc2OC)no1 | -0.189%
C=CCNC(=O)c1ccc2nc(Cc3ccc(OC)cc3)oc2c1 | 1.33%
O=C(Nc1nc2cc3c(cc2s1)OCO3)C1=COCCO1 | -32.8%
O=C(/C=C/c1ccc(Cl)cc1)c1ccc([N+](=O)[O-])o1 | -38.6%
CCOCCCNC(=O)/C(C#N)=C/c1ccc(Cl)c([N+](=O)[O-])c1 | -34.9%
Cc1nc2cc(NC(=O)Nc3cccc([N+](=O)[O-])c3)ccc2n1C | -6.54%
O=C(Cc1ccccc1)Nc1ccc(NC(=O)c2ccco2)nc1 | -8.09%
CN(C)/C=N/c1ncc(C(=O)c2ccccc2)s1 | -12.3%
C=C1C(=O)O[C@@]23[C@H]1CC[C@@H](C)[C@@H]2CC[C@@]1(C)O[C@@H]31 | 6.52%
COc1ccc2oc3ccc(OC)cc3c(=O)c2c1 | -16.6%
